# PubChem BioAssay
# Where “and” joins values, the source holds several entries; their conditions need not be identical. Identical values can stand only once. A number with no mark means an inactive call. Some of the results follow. Calls of active or inactive are those of the source.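 The calls were made as follows, unless noted: active = inhibition above the mean over all tested compounds plus 3 SD, which no compound reached; inactive = the rest.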
# Tests used:
# [1] = system: HIV-1 integrase (multimerization); assay: HIV-1 IN multimer formation enhancers, counter-screen for LEDGF/p75 integration inhibitor project, biochemical, TR-FRET (AID 1053131; in the data active = activation above about 8.9%); settings: TR-FRET HIV-1 integrase multimerization, at 7.7 µM, stronger effect = higher value
# [2] = TR-FRET optical interference artefacts, confirmation, artefact control for LEDGF/p75-dependent integration inhibitor project, biochemical, HIV-1 IN multimerization (AID 1053135); settings: TR-FRET optical interference counterscreen, at 7.7 µM, stronger effect = higher value;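 also: 0% = integrase with antibodies and DMSO and 100% = antibodies without integrase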
# [3] = system: HIV-1 integrase / human LEDGF/p75 complex; assay: inhibitors of HIV-1 IN-LEDGF/p75 DNA integration, confirmation, biochemical, TR-FRET (AID 1053136; in the data active = inhibition above about 14%); settings: TR-FRET LEDGF/p75-dependent HIV-1 integration, at 3.7 µM, stronger effect = higher value
# [4] = target: Protein phosphatase methylesterase 1 (Homo sapiens) (UniProt Q9Y570); assay: PME-1 inhibitor activity retest, confirmation, biochemical, fluorescence polarization, FP-Rh probe, triplicate (AID 2171;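 active = inhibition above the hit cutoff set in the earlier primary screen, cut at about 27% in these data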;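 also: 0% = enzyme with DMSO and 100% = wells lacking PME-1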); settings: recombinant PME-1, FP-Rh probe fluorescence polarization; at 5.9 µM; stronger effect = higher value
# Sequence of Protein phosphatase methylesterase 1 (Homo sapiens) (Q9Y570 whole entry, looked up): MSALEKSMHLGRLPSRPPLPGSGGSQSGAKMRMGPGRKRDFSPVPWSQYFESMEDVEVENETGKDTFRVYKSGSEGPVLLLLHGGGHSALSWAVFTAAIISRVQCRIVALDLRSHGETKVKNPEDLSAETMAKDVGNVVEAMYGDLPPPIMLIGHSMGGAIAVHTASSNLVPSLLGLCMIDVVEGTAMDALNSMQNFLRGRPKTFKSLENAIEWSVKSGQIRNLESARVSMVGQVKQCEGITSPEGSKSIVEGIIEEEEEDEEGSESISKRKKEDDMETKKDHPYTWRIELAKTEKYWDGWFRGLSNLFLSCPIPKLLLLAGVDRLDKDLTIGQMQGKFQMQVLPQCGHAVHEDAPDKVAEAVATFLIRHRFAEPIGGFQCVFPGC
# [5] = target: Glutathione S-transferase omega-1 (Homo sapiens) (UniProt P78417); assay: GSTO1 inhibitor hit confirmation, counter-screen for RBBP9 inhibitor project, biochemical, fluorescence polarization, triplicate (AID 2176;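 active = inhibition above the primary screen's cutoff, its mean inhibition plus 3 SD, cut at about 35% in these data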;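 also: loss of polarization as inhibitors block binding of rhodamine sulfonate ester activity probe; 0% = GSTO1 with DMSO and 100% = wells lacking GSTO1 enzyme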); settings: recombinant GSTO1, probe fluorescence polarization; at 5.96 µM; stronger effect = higher value
# Sequence of Glutathione S-transferase omega-1 (Homo sapiens) (P78417 whole entry, looked up): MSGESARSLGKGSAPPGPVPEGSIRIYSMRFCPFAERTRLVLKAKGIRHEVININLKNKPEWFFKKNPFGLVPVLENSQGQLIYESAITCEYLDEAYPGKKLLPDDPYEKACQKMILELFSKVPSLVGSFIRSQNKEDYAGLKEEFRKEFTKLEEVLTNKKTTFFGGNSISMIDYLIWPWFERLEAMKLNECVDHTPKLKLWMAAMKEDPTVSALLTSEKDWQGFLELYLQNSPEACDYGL
# [6] = target: Protein-arginine deiminase type-4 (Homo sapiens) (UniProt Q9UM07); assay: human PAD4 inhibitors, confirmation, biochemical, fluorescence polarization (AID 488796;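 active = mean inhibition across replicates above the hit cutoff set by the earlier primary screen, cut at about 15% in these data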;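 also: inhibitors block active-site labeling by the probe so polarization falls; 0% = PAD4 with probe and DMSO and 100% = probe without PAD4 enzyme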); settings: recombinant PAD4, RCA probe fluorescence polarization; at 6.36 µM; stronger effect = higher value
# Sequence of Protein-arginine deiminase type-4 (Homo sapiens) (Q9UM07 whole entry, looked up): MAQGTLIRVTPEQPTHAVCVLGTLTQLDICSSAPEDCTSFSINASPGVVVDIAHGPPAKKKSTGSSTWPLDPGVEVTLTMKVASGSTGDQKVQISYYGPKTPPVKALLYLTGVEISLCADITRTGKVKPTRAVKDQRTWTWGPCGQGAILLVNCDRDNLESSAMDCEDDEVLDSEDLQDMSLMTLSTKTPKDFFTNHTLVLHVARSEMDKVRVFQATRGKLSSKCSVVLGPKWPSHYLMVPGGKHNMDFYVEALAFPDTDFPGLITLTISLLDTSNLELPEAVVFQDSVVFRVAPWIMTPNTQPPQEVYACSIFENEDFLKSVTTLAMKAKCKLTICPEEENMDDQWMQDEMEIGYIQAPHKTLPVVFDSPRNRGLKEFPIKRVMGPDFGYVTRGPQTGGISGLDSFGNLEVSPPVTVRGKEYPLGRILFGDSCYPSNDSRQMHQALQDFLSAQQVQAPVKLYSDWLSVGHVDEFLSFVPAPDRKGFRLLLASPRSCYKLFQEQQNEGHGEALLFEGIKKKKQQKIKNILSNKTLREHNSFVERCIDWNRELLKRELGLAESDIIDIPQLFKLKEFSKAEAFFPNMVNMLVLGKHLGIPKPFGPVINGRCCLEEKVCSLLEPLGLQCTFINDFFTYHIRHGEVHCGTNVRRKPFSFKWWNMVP
# [7] = target: Platelet-activating factor acetylhydrolase (Homo sapiens) (UniProt Q13093); assay: pPAFAH (PLA2G7) enzyme inhibitors, confirmation, biochemical, fluorescence polarization, human (AID 463230;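 active = mean inhibition of the triplicate above the hit cutoff set for the earlier primary screen, cut at about 25% in these data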;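 also: 0% = enzyme with DMSO and 100% = wells lacking pPAFAH enzyme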); settings: recombinant pPAFAH, FP-Rh probe fluorescence polarization; at 3.39 µM; stronger effect = higher value
# Sequence of Platelet-activating factor acetylhydrolase (Homo sapiens) (Q13093 whole entry, looked up): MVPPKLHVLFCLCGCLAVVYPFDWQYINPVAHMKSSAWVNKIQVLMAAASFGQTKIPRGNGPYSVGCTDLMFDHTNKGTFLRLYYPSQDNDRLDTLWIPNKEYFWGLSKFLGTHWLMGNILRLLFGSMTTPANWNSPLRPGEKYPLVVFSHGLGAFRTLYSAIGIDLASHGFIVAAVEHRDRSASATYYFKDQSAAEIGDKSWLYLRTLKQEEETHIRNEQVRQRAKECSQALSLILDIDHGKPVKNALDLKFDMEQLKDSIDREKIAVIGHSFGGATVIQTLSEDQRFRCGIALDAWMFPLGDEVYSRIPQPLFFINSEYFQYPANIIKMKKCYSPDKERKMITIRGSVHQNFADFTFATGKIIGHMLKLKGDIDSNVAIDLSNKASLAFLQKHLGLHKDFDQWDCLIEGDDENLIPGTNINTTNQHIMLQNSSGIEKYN
# [8] = growth loss of phage-infected E. coli expressing H. pylori AddAB, confirmation, AddAB inhibitor project, absorbance, E. coli V3065, T4 phage, triplicate (AID 488942;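 active = mean inhibition above a set limit taken from the earlier primary screen, cut at about 13% in these data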;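 also: higher means less bacterial growth since AddAB block lets phage replicate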); settings: OD, at 11.9 µM, stronger effect = higher value, T4 phage with gene 2 nonsense mutations
# [9] = growth loss of RecBCD+ E. coli with mutant T4 phage, counter-screen for AddAB inhibitor project, absorbance, V66 E. coli (AID 488955;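 active = mean inhibition above the mean of solvent-only control wells plus 3 SD, cut at about 4% in these data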;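 also: optical density read after an 18 h incubation at 37 °C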); settings: OD growth, at 11.9 µM, stronger effect = higher value
# [10] = bacterial viability inhibition counter-screen, confirmation, counter-screen for AddAB inhibitor project, absorbance (AID 488956; in the data active = inhibition above about 25%); settings: absorbance (AddAB counterscreen), at 11.9 µM, stronger effect = higher value
# [11] = growth loss of phage-infected RecBCD+ E. coli, confirmation, RecBCD inhibitor project, absorbance, E. coli V66, T4 gene 2 phage (AID 651982;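 active = mean inhibition over triplicates exceeding the hit threshold derived in the original primary screen, cut at about 11% in these data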); settings: E. coli V66 + T4 2- phage, growth OD; at 11.9 µM; stronger effect = higher value
# [12] = E. coli viability inhibition, counter-screen for RecBCD inhibitor project, absorbance, high throughput (AID 651983; in the data active = inhibition above about 20%;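 also: E. coli strain V66 grown with compound alone and no phage infection; 0% = bacteria with DMSO vehicle only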); settings: absorbance (OD) growth, at 11.9 µM, stronger effect = higher value
# [13] = growth loss of phage-infected AddAB-carrying E. coli, confirmation, counter-screen for RecBCD inhibitor project, absorbance, E. coli V3065, T4 phage (AID 651984;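 active = mean inhibition above the solvent-only control wells' mean plus 3 SD, cut at about 22% in these data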;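 also: higher means less bacterial growth from phage killing when AddAB is blocked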); settings: E. coli expressing H. pylori AddAB + T4 phage, OD growth; at 11.9 µM; stronger effect = higher value; gene 2 mutant T4, recBCD-deleted host
# [14] = compounds interfering with TAMRA-BSA probe, counter-screen for TCR-CD3 interaction inhibitor project, biochemical, fluorescence, TAMRA-labeled BSA (AID 652035; in the data active = inhibition above about 23%;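 also: 0% = buffer low control and 100% = reference high control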); settings: TAMRA-labeled BSA probe fluorescence counterscreen; at 9.4 µM; stronger effect = higher value
# [15] = system: T-cell receptor (TCR)-CD3 interaction, human; assay: TCR-CD3 interaction inhibitors, retest, confirmation, biochemical, fluorescence, TAMRA-labeled TCR probe (AID 652036; in the data active = inhibition above about 19%); settings: TAMRA-labeled TCR probe fluorescence binding assay; at 9.4 µM; stronger effect = higher value
# [16] = target: (Lyso)-N-acylphosphatidylethanolamine lipase (Mus musculus) (UniProt Q8VD66); assay: ABHD4 inhibitors, retest, confirmation, biochemical, fluorescence polarization, mouse (AID 720658;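 active = mean inhibition across replicates above the hit cutoff set in the primary screen, cut at about 30% in these data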;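 also: 0% = wild-type ABHD4 with DMSO and 100% = catalytically dead S159A mutant with DMSO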); settings: purified mABHD4, FP-Rh probe fluorescence polarization; at 8.92 µM; stronger effect = higher value
# Sequence of (Lyso)-N-acylphosphatidylethanolamine lipase (Mus musculus) (Q8VD66 whole entry, looked up): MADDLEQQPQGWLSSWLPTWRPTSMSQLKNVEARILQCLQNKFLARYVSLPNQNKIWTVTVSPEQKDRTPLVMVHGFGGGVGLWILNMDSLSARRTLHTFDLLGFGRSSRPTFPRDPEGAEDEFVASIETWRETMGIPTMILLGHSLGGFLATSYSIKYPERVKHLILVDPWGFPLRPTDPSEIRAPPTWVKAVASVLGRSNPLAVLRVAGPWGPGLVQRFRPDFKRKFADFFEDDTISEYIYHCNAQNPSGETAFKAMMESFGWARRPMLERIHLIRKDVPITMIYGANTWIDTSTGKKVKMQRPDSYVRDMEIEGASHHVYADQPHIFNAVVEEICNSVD
# [17] = target: Bcl-2-like protein 1 (Homo sapiens) (UniProt Q07817); assay: Bcl-xL inhibitors blocking Bim BH3 binding, confirmation, counter-screen for MCL1 inhibitor project, biochemical, fluorescence polarization (AID 2166;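 active = inhibition above a cutoff equal to the mean inhibition of all tested compounds plus 3 SD, cut at about 30% in these data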); settings: GST-Bcl-xL / FITC-Bim BH3 peptide FP binding; at 10.9 µM; stronger effect = higher value
# [18] = target: Induced myeloid leukemia cell differentiation protein Mcl-1 (Homo sapiens) (UniProt Q07820); assay: inhibitors of MCL1 binding to BIM-BH3, confirmation, biochemical, fluorescence polarization, triplicate (AID 2168;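 active = inhibition above the average of all tested compounds plus 3 SD, cut at about 40% in these data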;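 also: 0% = DMSO wells and 100% = unlabeled Bim-BH3 control peptide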); settings: GST-MCL1 / FITC-Bim-BH3 fluorescence polarization; at 10.9 µM; stronger effect = higher value
# Sequence of Induced myeloid leukemia cell differentiation protein Mcl-1 (Homo sapiens) (Q07820 whole entry, looked up): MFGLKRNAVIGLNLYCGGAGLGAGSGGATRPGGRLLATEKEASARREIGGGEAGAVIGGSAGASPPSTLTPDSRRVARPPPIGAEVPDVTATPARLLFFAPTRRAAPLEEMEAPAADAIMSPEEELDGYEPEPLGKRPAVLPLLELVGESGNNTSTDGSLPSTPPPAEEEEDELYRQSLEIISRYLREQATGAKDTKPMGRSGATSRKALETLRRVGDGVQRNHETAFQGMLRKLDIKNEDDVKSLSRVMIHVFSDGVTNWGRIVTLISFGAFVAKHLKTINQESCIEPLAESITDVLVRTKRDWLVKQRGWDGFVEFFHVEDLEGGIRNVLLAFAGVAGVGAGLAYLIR
# [19] = target: Peroxisome proliferator-activated receptor gamma (Homo sapiens) (UniProt P37231); assay: agonists of PPARgamma SRC-2 coactivator recruitment, confirmation, biochemical, HTS (AID 1297; in the data active = activation above about 22%;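 also: 0% = vehicle alone and 100% = reference agonist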); settings: biochemical SRC-2 recruitment by PPARgamma; at 8 µM; stronger effect = higher value
# Sequence of Peroxisome proliferator-activated receptor gamma (Homo sapiens) (P37231 whole entry, looked up): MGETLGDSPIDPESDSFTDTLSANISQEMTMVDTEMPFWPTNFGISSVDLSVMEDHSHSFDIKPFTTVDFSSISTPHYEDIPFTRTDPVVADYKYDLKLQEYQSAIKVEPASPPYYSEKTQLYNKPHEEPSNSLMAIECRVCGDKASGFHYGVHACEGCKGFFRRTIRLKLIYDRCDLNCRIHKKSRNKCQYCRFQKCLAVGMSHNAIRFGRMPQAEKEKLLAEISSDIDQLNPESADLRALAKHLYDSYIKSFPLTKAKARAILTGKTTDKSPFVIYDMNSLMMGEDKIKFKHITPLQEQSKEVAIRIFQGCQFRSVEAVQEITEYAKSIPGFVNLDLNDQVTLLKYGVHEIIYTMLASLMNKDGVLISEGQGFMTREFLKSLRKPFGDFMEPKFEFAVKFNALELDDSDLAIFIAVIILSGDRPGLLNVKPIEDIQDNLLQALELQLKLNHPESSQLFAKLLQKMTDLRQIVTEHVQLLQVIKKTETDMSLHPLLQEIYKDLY
# [20] = target: Peroxisome proliferator-activated receptor gamma (Homo sapiens) (UniProt P37231); assay: PPARgamma agonists recruiting SRC-1 coactivator, confirmation, biochemical (AID 1300; in the data active = activation above about 20%;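 also: 0% = vehicle wells and 100% = reference agonist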); settings: PPARgamma–SRC-1 coactivator recruitment biochemical assay; at 8 µM; stronger effect = higher value
# [21] = target: Peroxisome proliferator-activated receptor gamma (Homo sapiens) + Nuclear receptor coactivator 3 (Homo sapiens) (UniProt P37231+Q9Y6Q9); assay: PPARgamma-driven SRC-3 coactivator recruitment agonists, confirmation, biochemical (AID 1301; in the data active = activation above about 24%;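 also: 0% = vehicle wells and 100% = reference agonist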); settings: biochemical PPARgamma-SRC-3 coactivator recruitment, agonist mode; at 8 µM; stronger effect = higher value
# Sequence of Peroxisome proliferator-activated receptor gamma (Homo sapiens) + Nuclear receptor coactivator 3 (Homo sapiens) (P37231 whole entry, looked up): as above
# Sequence of Peroxisome proliferator-activated receptor gamma (Homo sapiens) + Nuclear receptor coactivator 3 (Homo sapiens) (Q9Y6Q9 whole entry, looked up): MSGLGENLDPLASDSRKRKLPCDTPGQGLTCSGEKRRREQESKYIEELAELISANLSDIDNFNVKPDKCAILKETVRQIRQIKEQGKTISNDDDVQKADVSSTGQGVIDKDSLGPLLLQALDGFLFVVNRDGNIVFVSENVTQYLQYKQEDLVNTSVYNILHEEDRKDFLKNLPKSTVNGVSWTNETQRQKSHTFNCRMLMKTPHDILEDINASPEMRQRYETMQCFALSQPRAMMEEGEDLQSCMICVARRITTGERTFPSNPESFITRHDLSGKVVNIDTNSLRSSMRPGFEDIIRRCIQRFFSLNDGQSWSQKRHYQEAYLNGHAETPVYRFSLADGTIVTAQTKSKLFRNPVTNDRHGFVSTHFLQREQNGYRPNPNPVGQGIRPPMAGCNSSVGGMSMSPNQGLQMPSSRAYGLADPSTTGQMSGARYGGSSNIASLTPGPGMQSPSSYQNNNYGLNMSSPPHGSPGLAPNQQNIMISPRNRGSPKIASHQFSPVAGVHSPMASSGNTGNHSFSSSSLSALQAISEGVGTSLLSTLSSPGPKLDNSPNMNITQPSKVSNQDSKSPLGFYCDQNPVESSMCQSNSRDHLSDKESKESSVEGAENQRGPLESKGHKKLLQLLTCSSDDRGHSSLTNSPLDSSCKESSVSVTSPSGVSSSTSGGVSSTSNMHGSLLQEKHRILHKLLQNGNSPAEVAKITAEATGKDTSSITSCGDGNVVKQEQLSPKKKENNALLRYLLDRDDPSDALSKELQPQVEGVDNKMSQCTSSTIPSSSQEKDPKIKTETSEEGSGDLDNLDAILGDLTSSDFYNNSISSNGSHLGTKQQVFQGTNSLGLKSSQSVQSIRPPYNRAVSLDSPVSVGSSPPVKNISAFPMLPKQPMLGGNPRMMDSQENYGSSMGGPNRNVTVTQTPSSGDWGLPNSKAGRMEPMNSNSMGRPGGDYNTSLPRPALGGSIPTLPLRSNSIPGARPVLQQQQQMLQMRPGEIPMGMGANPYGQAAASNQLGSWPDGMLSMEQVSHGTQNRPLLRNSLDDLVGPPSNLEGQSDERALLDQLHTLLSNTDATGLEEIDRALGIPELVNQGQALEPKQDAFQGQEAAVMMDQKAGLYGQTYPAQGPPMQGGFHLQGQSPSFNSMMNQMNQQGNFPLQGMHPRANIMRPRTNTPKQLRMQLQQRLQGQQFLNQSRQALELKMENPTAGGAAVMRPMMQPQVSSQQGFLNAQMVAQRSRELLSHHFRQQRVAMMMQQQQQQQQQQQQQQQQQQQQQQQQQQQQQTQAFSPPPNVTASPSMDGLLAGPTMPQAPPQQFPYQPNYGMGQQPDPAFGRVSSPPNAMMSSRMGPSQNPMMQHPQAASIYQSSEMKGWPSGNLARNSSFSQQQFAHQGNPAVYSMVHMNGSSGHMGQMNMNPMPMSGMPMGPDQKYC
# [22] = target: Serine protease HTRA1 (Homo sapiens) (UniProt Q92743); assay: HTRA1 protease inhibitors, retest, confirmation, biochemical, fluorescence polarization (AID 540248;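 active = mean inhibition over three repeats above a set limit taken from the earlier primary screen, cut at about 37% in these data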;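 also: 0% = HTRA1 with DMSO and 100% = wells lacking HTRA1; inhibitors block probe binding so polarization drops and inhibition rises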); settings: recombinant HTRA1, FP-rhodamine activity-based probe, at 5.96 µM, stronger effect = higher value
# [23] = STAT1 signaling activators, confirmation, cell-based, HTS, luciferase reporter (AID 1262;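 active = activation above a set limit carried over from the earlier primary STAT1 screen, cut at about 140% in these data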;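 also: simple ratio to median IFN-gamma plus DMSO wells so 0% means no light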); settings: NIH 3T3 STAT1-luciferase reporter, IFN-gamma potentiation, luminescence; at 5.7 µM; stronger effect = higher value; 100% = IFN-gamma EC80 alone, no compound
# [24] = NF-kB reporter activators, TNF-alpha stimulated, counter-screen for STAT1 activator project, cell-based, HEK293T, luciferase luminescence (AID 1306;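 active = activation above the mean of solvent-only control wells plus 3 SD, set per campaign, cut at about 130% in these data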;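 also: TNF-alpha given at a submaximal dose yielding about 80% of full reporter signal; values are well signal over median control so 100% means no change and 0% no light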); settings: at 5.7 µM, stronger effect = higher value, 100% = TNF-alpha with vehicle only
# [25] = target: Signal transducer and activator of transcription 3 (Homo sapiens) (UniProt P40763); assay: STAT3 reporter activation by STAT1 hits, confirmation, counter-screen for STAT1 activator project, U3A cells, luciferase, luminescence (AID 1316;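 active = activation above the solvent-only control well mean plus 3 SD, set per plate batch, cut at about 110% in these data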;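 also: 0% = no luminescence and 100% = median IL-6 plus DMSO wells; higher means more STAT3 reporter activation so hits are non-selective activators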); settings: IL-6, luminescence, at 5.7 µM, stronger effect = higher value, 100 = IL-6 alone, no compound effect, cells lack STAT1
compound,measurement,setting,value
Cc1ccc(C(=O)N/C(=C/c2cccs2)C(=O)N2CCCCC2)cc1,activation,[1],-0.16%
same,inhibition,[2],0.87%
same,inhibition,[3],0.33%
Cc1ccc(C(=O)N2CCCc3ccccc32)c(Cl)c1,activation,[1],-0.4%
same,inhibition,[2],2.02%
same,inhibition,[3],1.35%
CCOC(=O)c1ccc(Nc2cc3ccccc3c(=O)[nH]2)cc1,inhibition,[4],53.9% (active)
same,activation,[1],-1.62%
same,inhibition,[2],8.23%
same,inhibition,[3],29.8% (active)
Cc1cc(=O)n2[nH]c(-c3sccc3-n3c(C)ccc3C)cc2n1,activation,[1],4.52%
same,inhibition,[2],-16.3%
same,inhibition,[3],1.35%
CCN(CC)CCOc1ccc2c(c1)C(=NNC(=O)c1ccccn1)c1cc(OCCN(CC)CC)ccc1-2,activation,[1],2.34%
same,inhibition,[2],-8.61%
same,inhibition,[3],6.51%
Cc1ccc(/C=C/C(=O)Nc2ccc([N+](=O)[O-])c(NC(=O)/C=C/c3ccc(C)o3)c2)o1,activation,[1],14.2% (active)
same,inhibition,[2],-71.7%
same,inhibition,[3],41.9% (active)
O=S(=O)(Nc1ccc(O)c2ccccc12)c1ccc(OC(F)(F)F)cc1,inhibition,[5],38.2% (active)
same,inhibition,[6],15% (active)
same,activation,[1],1.57%
same,inhibition,[2],-5.75%
same,inhibition,[3],8.79%
CN(C)[C@@H]1C(=O)C(C(N)=O)=C(O)[C@@]2(O)C(=O)C3=C(O)c4c(O)ccc(Cl)c4[C@@H](O)[C@H]3C[C@@H]12,inhibition,[5],24.2%
same,inhibition,[7],-0.22%
same,inhibition,[8],102% (active)
same,inhibition,[9],100% (active)
same,inhibition,[10],101% (active)
same,inhibition,[11],102% (active)
same,inhibition,[12],104% (active)
same,inhibition,[13],102% (active)
same,inhibition,[14],-3.91%
same,inhibition,[15],1.29%
same,inhibition,[16],17.2%
same,activation,[1],6.8%
same,inhibition,[2],-24.2%
same,inhibition,[3],1.42%
CN(C(=O)COC(=O)c1cc(-c2ccco2)nc2ccccc12)C1CCS(=O)(=O)C1 (stereo unspecified),inhibition,[17],34.6% (active)
same,inhibition,[18],95.6% (active)
same,inhibition,[5],38.5% (active)
same,inhibition,[14],3.94%
same,inhibition,[15],28.1% (active)
same,activation,[1],24.1% (active)
same,inhibition,[2],-121%
same,inhibition,[3],53.3% (active)
C[C@H]([C@@H](O)[C@@H](O)[C@@H](C)C(C)(C)C)[C@H]1CC[C@H]2C3CC[C@H]4C[C@H](OS(=O)(=O)O)[C@@H](OS(=O)(=O)O)C[C@]4(C)[C@H]3CC[C@]12C (stereo partly specified),activation,[1],-1.87%
same,inhibition,[2],6.58%
same,inhibition,[3],32.4% (active)
CN(C)c1ccc(N/C=C/C(=O)C(F)(F)F)cc1,activation,[19],21.7%
same,activation,[20],15.3%
same,activation,[21],12.7%
same,inhibition,[5],6.83%
same,inhibition,[7],-0.71%
same,inhibition,[6],1.99%
same,inhibition,[22],5.14%
same,inhibition,[14],0.92%
same,inhibition,[15],2.09%
same,inhibition,[16],2.7%
same,activation,[1],14.5% (active)
same,inhibition,[2],-51.7%
same,inhibition,[3],0%
Oc1ccc(N=Cc2sc3ccccc3c2Cl)cc1,inhibition,[5],12.2%
same,inhibition,[6],3%
same,inhibition,[22],50.3% (active)
same,inhibition,[14],13.2%
same,inhibition,[15],7.56%
same,inhibition,[16],-6.63%
same,activation,[1],10.4% (active)
same,inhibition,[2],-37.1%
same,inhibition,[3],55.2% (active)
CCOC(=O)/C(C#N)=C\c1c(C)cc(C)c(COC(C)=O)c1C,activation,[1],0.2%
same,inhibition,[2],-1.03%
same,inhibition,[3],3.21%
CC(=O)OCC1(O)CC23CCC4c5ccoc5CCC4(C)C2CCC1C3 (stereo unspecified),activation,[1],0.06%
same,inhibition,[2],-0.26%
same,inhibition,[3],9.45%
C=CCN1C(=O)C(O)(CC(=O)c2ccccn2)c2ccccc21 (stereo unspecified),activation,[1],0.97%
same,inhibition,[2],-4.84%
same,inhibition,[3],0.38%
CO/N=C(\C(=O)N[C@@H]1C(=O)N2C(C(=O)O)=C(COC(C)=O)CS[C@H]12)c1csc(N)n1 (stereo in doubt),inhibition,[8],99.2% (active) and 97% (active)
same,inhibition,[9],99.5% (active) and 97.6% (active)
same,inhibition,[10],99.6% (active) and 98.1% (active)
same,inhibition,[11],100% (active) and 96.2% (active) and 102% (active)
same,inhibition,[12],102% (active) and 97.1% (active) and 103% (active)
same,inhibition,[13],102% (active) and 96.3% (active)
same,activation,[1],0.25%
same,inhibition,[2],-1.28%
same,inhibition,[3],42.8% (active)
O=C1C=CC(=O)N1c1ccc(N2CCCCC2)cc1,inhibition,[16],17.5%
same,activation,[1],1.69%
same,inhibition,[2],-8.48%
same,inhibition,[3],5.47%
Nc1ncc(-c2cc3ccccc3oc2=O)s1,activation (% of control),[23],184% (active)
same,activation (% of control),[24],124%
same,activation (% of control),[25],110%
